These molecules were tested on WEE1. Details: concentration: 1 μM, replicates: in singlicate; n = 1.
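Note: KINOMEscan kinase panel screen.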

Compared with Cc1ccc(NC(=O)c2ccc(Cl)cc2)cc1-c1ccc(C(=O)Nc2ccncc2)cc1 [GSK1398467], Cc1ccc(NC(=O)Nc2ccccc2F)cc1-c1ccc(C(=O)Nc2ccncc2)cc1 [GSK1398477] is higher in “%Inh” value: 0% for the first, 26% for the second.

O=C(Nc1n[nH]c2nc(-c3cccs3)c(Br)cc12)C1CCCC1 [SB-743341] and O=C(Nc1n[nH]c2nc(-c3cccs3)c(Br)cc12)C1CC1 [SB-735297] are the same in “%Inh” value: 0% for the first, 0% for the second.

Going from COc1ccc2cc(-c3nc(-c4ccccc4C(C)C)[nH]c3-c3ccncc3)ccc2c1 [SB-660566] to Fc1ccc(-c2nn3cccc(F)c3c2-c2ccncc2)cc1 [GW475620], the “%Inh” value falls from 12% to 0%.

COc1cc2ncnc(Nc3cccc(Br)c3)c2cc1OC.Cl [GI230329] and Cn1cncc1-c1cc2c(Nc3ccc(OCc4ccccc4)cc3)ncnc2cn1 [GW281179] are the same in “%Inh” value: 2% for the first, 2% for the second.

Going from O=c1cc(N2CCOCC2)nc2n(Cc3cccc(Cl)c3Cl)c3ccccc3n12 [GSK2299009] to CNc1nc(-c2ccc3c(N)n[nH]c3c2)cc(N2C[C@@H](C(=O)Nc3ccccc3)CC[C@H]2C)n1 [GSK2298859], the “%Inh” value falls from 28% to 9%.

Compared with CC(=O)c1c(C)c2cnc(Nc3ccn(C)n3)nc2n(C2CCCC2)c1=O, CNc1nc(-c2ccc3c(N)n[nH]c3c2)cc(N2C[C@@H](C(=O)NC3CCCCC3)OC[C@H]2C)n1 [GSK2375584] is higher in “%Inh” value: 0% for the first, 29% for the second.

CN1c2ccc(-c3ccc(C(N)=O)cc3)cc2-c2[nH]ncc2S1(=O)=O and CCc1ccc(-c2ccc3c(c2)-c2n[nH]cc2S(=O)(=O)N3C)cc1 are the same in “%Inh” value: 14% for the first, 14% for the second.

Going from COc1ccc(Nc2nccc(NCCNC(=O)Nc3cc(C)ccc3C)n2)cc1 [GSK1379899] to COc1ccc(Nc2nccc(N3CCC(NC(=O)C(C)c4ccc(Cl)cc4)CC3)n2)cc1 (centres unmarked) [GSK1379812], the “%Inh” value rises from 0% to 31%.

First: Nc1cccc(-c2ccc3c(N)n[nH]c3c2)n1 [GSK2192730]
Second: c1ccc(-c2ccnc3[nH]ccc23)cc1 [SB-693578]
The “%Inh” value of the first is lower: 0% for the first, 10% for the second.

Going from Cn1cncc1C(=O)NC1CCN(c2ccnc(Nc3ccc(F)cc3)n2)C1 (centres unmarked) [GSK1379717] to Fc1ccc(-c2nc[nH]c2-c2ccncc2)cc1 [SB-217360], the “%Inh” value falls from 7% to 4%.

Compared with CS(=O)(=O)CCNCc1nc(-c2ccc3ncnc(Nc4ccc(OCc5ccccc5)c(Cl)c4)c3c2)cs1.Cl [GW582764], Cc1ccc(NC(=O)Nc2ccc(Cl)c(C(F)(F)F)c2)cc1-c1ccc(C(=O)Nc2ccncc2)cc1 [GSK1398470] is higher in “%Inh” value: 0% for the first, 3% for the second.

For COc1cccc(C2=C(Nc3cc(Cl)c(O)c(Cl)c3)C(=O)NC2=O)c1 [SB-390767], the “%Inh” value was 0%.
